Sampled rows, rich in hits. Any-hit rate of the full collection: about 11%.
NPR1 antag = Natriuretic polypeptide receptor (hNpr1) antagonism - Primary qHTS; Atrial natriuretic peptide receptor 1 (Homo sapiens), P16066; HEK293 hNpr1 GloSensor cGMP, ANP-stimulated luminescence; Potency, µM (highest dose often 46.3 µM), inactives show at the highest dose activity change, negative = inhibition, most hits filed as inhibitors; hit rate 1.6% among 76,000; AID 1347048, 2019; calls by dose curve; note: nearly all actives have a fitted effect of over 60% in size
Target sequence (P16066 whole entry, looked up): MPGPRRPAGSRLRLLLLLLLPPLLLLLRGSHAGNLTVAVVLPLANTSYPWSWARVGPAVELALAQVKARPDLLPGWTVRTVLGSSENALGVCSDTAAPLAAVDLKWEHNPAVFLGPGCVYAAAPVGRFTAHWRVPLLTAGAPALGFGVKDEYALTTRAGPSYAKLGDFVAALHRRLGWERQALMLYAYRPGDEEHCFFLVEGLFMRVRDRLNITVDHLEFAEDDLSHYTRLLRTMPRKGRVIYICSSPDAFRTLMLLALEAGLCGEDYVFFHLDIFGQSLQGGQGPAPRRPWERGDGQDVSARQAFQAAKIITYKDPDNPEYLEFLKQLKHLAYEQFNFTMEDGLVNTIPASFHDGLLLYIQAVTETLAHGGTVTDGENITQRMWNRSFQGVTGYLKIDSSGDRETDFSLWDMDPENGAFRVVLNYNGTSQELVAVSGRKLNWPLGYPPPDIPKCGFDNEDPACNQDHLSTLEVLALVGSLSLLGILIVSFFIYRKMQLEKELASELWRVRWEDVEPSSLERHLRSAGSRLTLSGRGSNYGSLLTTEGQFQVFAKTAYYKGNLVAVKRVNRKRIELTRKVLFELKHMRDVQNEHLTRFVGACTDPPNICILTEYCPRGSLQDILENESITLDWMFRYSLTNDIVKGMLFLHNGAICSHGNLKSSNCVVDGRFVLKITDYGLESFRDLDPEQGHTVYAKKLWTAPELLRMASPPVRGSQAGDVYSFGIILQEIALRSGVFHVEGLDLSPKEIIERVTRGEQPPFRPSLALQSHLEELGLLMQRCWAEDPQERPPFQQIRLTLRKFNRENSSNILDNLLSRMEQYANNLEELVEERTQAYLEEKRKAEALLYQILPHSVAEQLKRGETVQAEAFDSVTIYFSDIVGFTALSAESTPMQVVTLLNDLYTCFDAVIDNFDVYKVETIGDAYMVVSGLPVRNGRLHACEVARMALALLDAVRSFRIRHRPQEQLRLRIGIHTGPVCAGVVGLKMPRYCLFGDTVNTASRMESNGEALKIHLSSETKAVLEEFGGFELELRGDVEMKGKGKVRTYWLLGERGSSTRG
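Compound pre-incubated 30 min at room temperature on GloSensor-loaded HEK293 cells stably carrying hNpr1 and the pGS-40F cGMP biosensor. Stimulation uses hNppA at 0.1 nM final; luminescence is taken at baseline and 20 min post-agonist.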
HEK293 tox = Cytotoxic Profiling in HEK 293 Cell Line of Diverse Libraries Using Quantitative High-Throughput Screening; AID 1345083, 2018; hit rate 6.6% among 94,000; HEK 293 viability, ATP luminescence (CellTiter-Glo), 48-72 h; Potency, µM (doses to about 115 µM), inactives show at the highest dose activity change, negative = cytotoxicity, actives largely listed as inhibitors; note: nearly all actives have a fitted effect of over 60% in size
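Pintool-delivered compounds were incubated with HEK 293 cells (250 cells/well) at 37 degree Celsius for 48 or 72 hr. ATP-dependent luminescence (CellTiter-Glo) then reported remaining viable cells.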
NIH3T3 tox = Cytotoxic Profiling in NIH 3T3 Cell Line of Diverse Libraries Using Quantitative High-Throughput Screening; NIH 3T3 viability, CellTiter-Glo ATP luminescence, 48-72 h; Potency, µM (doses to about 96.7 µM), for inactives: at the top dose activity change, negative = cytotoxicity, hits mostly inhibitors; hit rate 4.3% among 94,000; note: nearly all actives have a fitted effect of over 55% in size
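Viability of NIH 3T3 cells after 48 or 72 hr compound treatment at 37 °C was assessed by CellTiter-Glo, with luminescence imaged following a 10 min room-temperature step.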
FLuc inh = Firefly luciferase inhibition profiling of diverse chemical library using quantitative high-throughput screening; hit rate 2.5% among 76,000; AID 1347043, 2019; purified P. pyralis luciferase, luminescence, biochemical; Potency, µM (top dose mostly 115 µM), most hits filed as inhibitors; note: nearly all actives have a fitted effect of over 65% in size
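Cell-free enzyme assay, 10nM P. pyralis luciferase, luciferin and ATP each at 10uM. Inhibition profiled over a 6-point titration, read as luminescence.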
* hit, by the source's call; i = inactive; ? = inconclusive; . = not tested or not shown; ! = a repeat was not active; [ ] = remark or other dose. Unless noted, calls come from the whole dose curve; as a rule, active = well fitted curve in the direction sought with a large enough effect; inconclusive = small, poorly fitted or top-dose-only effect, or another doubt; inactive = no such curve, though single readings can be large; an effect the other way counts as inactive or inconclusive. % is set by controls: 0 for no effect and ±100 for the full control effect; potency is the fitted concentration of half-maximal effect.

SMILES | NPR1 antag | HEK293 tox | NIH3T3 tox | FLuc inh
CCOc1ccc(-c2cc3c(=O)n(CCNC(=O)c4ccc(C#N)cc4)ccn3n2)cc1 | -2.3% | i | -2.7% | ?
Cc1cc(C)cc(-c2ccc(CN3CCCC(NC(=O)Cc4ccccn4)C3)cc2)c1 (configuration not stated) | . | ? | 35.5µM* | .
COCC(=O)N1CCC(N2C(=O)c3c(c(C)nn3-c3ccccc3)C2C)CC1 (configuration not stated) | . | -20.2% | 28.2µM*! | .
Cc1ccc(NC(=O)N2CCC(CCNC(=O)c3ccco3)CC2)cc1F | 5.3% | -16.3% | ? | i
CC(=O)NC1CCCN(c2ccc3nnc(C)n3n2)C1 (configuration not stated) | . | -3.6%[172 µM] | -3.9%[138 µM] | .
Cc1nc(CN2C[C@H](C(=O)NCc3cccc(F)c3)C[C@@H]2c2ccc(F)cc2)cs1 | -1.6%[70.6 µM] | 89.1µM* | ? | i
C1=C(c2nc(-c3ccc(N4CCOCC4)cc3)cc3c2ccn3Cc2cccnc2)CCOC1 | -2.0% | ? | ? | i
COc1cc2c(cc1-c1ccc(OC(F)(F)F)cc1)OCC(C)(C)CC2CO (configuration not stated) | . | 22.4µM* | ? | .
N#Cc1ccccc1S(=O)(=O)N[C@H]1CO[C@H]2[C@@H]1OC[C@H]2OC(=O)Nc1ccc(Oc2ccccc2)cc1 | 11.2µM* | ? | ? | 39.8µM*
O=c1n(-c2ccc(F)cc2F)nc2n1CCN(Cc1ccccc1)C2 | 26.0% | 3.16µM* | 6.31µM* | ?
Cc1ccc(C(=O)N2CCCC(C(=O)N3CCC(c4nc5ncccc5[nH]4)CC3)C2)cc1 (configuration not stated) | . | -0.3% | -25.1% | .
O=C(NC1CC1)c1nc2cccnc2n(Cc2ccccc2)c1=O | . | -14.0%[172 µM] | -25.1%[138 µM] | .
O=C1c2c(nc(COc3ccccc3)n2Cc2ccccc2)NCCN1Cc1ccccc1 | ? | 35.5µM* | 31.6µM* | i
O=S(=O)(c1ccc(F)cc1)N1CCC(OC2CCN(Cc3ccccc3)CC2)CC1 | -0.1% | ? | ? | i
c1ccc(OCCNc2nc(-c3cccnc3)nc3c2CCNCC3)cc1 | ? | ? | 31.6µM* | i
COc1ccccc1NC(=O)c1cnc(-c2ccc(F)cc2)nc1-c1ccncc1 | -14.0% | 0.8% | i | i
CCOC(=O)N1CCC(N2CCc3nc(-c4ccc(Cl)cc4)[nH]c3C2)C1 (configuration not stated) | -2.5% | ? | ? | i
O=C(c1nccc2ccccc12)N1CCc2c(nc(-c3ccc(F)cc3)[nH]c2=O)C1 | -11.6% | ? | 14.1µM* | i
COc1ccc(C(=O)N2CCc3nc(C(C)C)nc(-c4ccc(OC)cc4)c3CC2)cc1 | 3.4% | ? | ? | i
COc1cccc(C(=O)N2CCC(N3C(=O)c4c(c(C)nn4-c4ccccc4)C3C(C)C)CC2)c1 (configuration not stated) | . | 44.7µM* | 35.5µM* | .
COc1ccc(-c2cccc(C(=O)N3CCC(NC(C)=O)CC3)c2)nn1 | . | 0.1% | -5.0% | .
COCCCNc1nc(-c2c(C)noc2C)cc2cc(CN(C)C)oc12 | 3.9%[70.6 µM] | -29.5%[172 µM] | ? | i
c1ccc(-c2ccccc2CN[C@@H]2C[C@@H]3CO[C@H](c4ccccc4)C[C@@H]3C2)cc1 | . | ? | 17.8µM* | .
COc1ccc(Nc2ccc3nnc(-c4ccc(C)cn4)n3n2)cc1 | -6.8%[70.6 µM] | 70.8µM* | ? | i
